Shown are actives, neighbours in structure and some others; about 6.7% of the full set was active somewhere.
Pf Dd2 inh = blocks growth of Plasmodium falciparum Dd2 parasites; activity change, % at 10 µM; 94,000 compounds, 2.3% hits; P. falciparum Dd2 growth, SYBR Green, 72 h; active compounds read low; in the data active = activity change below about -80%
C diff HTS = blocks growth of Clostridium difficile. Clostridium difficile clinical isolate growth, OD600, 24 h; active compounds read low. growth activity, negative = inhibition, % at 16 µg/mL (by protocol). AID 1259249. 86,000 compounds, 0.25% hits;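 active = mean growth activity at or below -80% and every replicate also at or below -80%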
T cruzi growth-1 = blocks T. cruzi growth in NIH3T3 culture | T. cruzi beta-gal in NIH3T3, GalScreen luminescence, 90 h | inhibition, % at 8.34 µM | 77,000 compounds, 5.9% hits;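 active = mean inhibition above about 93%, with at least 55% of replicates each passing it, limit read from the data, passing the limit was not always enough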
T cruzi growth-2 = blocks T. cruzi growth in NIH3T3 host cells | shares compounds with T cruzi growth-1 | T. cruzi beta-gal in NIH3T3, GalScreen luminescence, 90 h | inhibition, % at 8.35 µM | 5,600 compounds, 72% hits;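 active = mean replicate inhibition above about 95% and at least 55% of replicates individually reaching it, limit read from the data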
T cruzi growth-3 = Trypanosoma cruzi proliferation inhibition | shares compounds with T cruzi growth-1 | T. cruzi beta-gal in NIH3T3, GalScreen luminescence, 90 h | inhibition, % at 2.09 µM | 5,600 compounds, 21% hits | AID 651740;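 active = mean inhibition above about 95%, with at least 55% of replicates also reaching it, limit read from the data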
NIH3T3 tox = NIH/3T3 (mouse) viability loss; AID 651742; 5,600 compounds, 14% hits; shares compounds with T cruzi growth-1; NIH/3T3 viability, CellTiter-Glo ATP luminescence, 90 h; cytotoxicity (signal decrease), % at 8.35 µM;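 active = mean signal decrease across replicates above about 35% based on untreated-well scatter, with enough replicates individually passing, limit read from the data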
NIH3T3 tox 2 = kills mouse NIH/3T3 fibroblasts. 5,600 compounds, 56% hits. shares compounds with T cruzi growth-1. NIH/3T3 viability, CellTiter-Glo ATP luminescence, 90 h. inhibition, % at 24.9 µM;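 active = mean loss of cell viability signal at or above a set limit, and enough replicates individually reaching it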
Large screens that a line does not name were inactive (follow-up assays come after a bar, where shown).

CCCNC(=O)N1[C@H](CO)[C@@H](c2ccccc2-c2ccc(C)cc2)[C@@H]1C#N	none (no result: T cruzi growth-1)
OC[C@@H]1Nc2ccc(C3=CCCCC3)cc2[C@@H]2[C@H]1CCN2Cc1nccs1	none (no result: T cruzi growth-1)
C[C@H]1CCCCO[C@H](CN(C)C(=O)c2ccccc2)[C@@H](C)CN([C@@H](C)CO)C(=O)c2cc(NS(=O)(=O)c3cccs3)ccc2O1	none
CO[C@@H]1CN(C)C(=O)c2ccc(NC(=O)Nc3cccc(F)c3)cc2OC[C@H](C)NC[C@H]1C	Pf Dd2 inh -82, T cruzi growth-1 102 (no result: C diff HTS) | T cruzi growth-2 inactive | T cruzi growth-3 inactive | NIH3T3 tox inactive | NIH3T3 tox 2 inactive
COc1ccc([Si](C)(C)[C@@H]2[C@@H](CCn3cc(CCO)nn3)O[C@]3(C(=O)N(c4ccccc4)c4ccccc43)[C@H]2C)cc1	none (no result: Pf Dd2 inh, T cruzi growth-1)
COc1ccc(NC(=O)Nc2ccc3c(c2)[C@H]2C[C@H](CC(=O)NCCc4ccccc4)O[C@H](CO)[C@H]2O3)cc1	T cruzi growth-1 148.9 | T cruzi growth-2 109.2 | T cruzi growth-3 inactive | NIH3T3 tox inactive | NIH3T3 tox 2 inactive
C[C@H](CO)N1C[C@H](C)[C@H](CN(C)Cc2cccnc2)Oc2cc(-c3ccncc3)ccc2S1(=O)=O	none
C[C@@H]1CCCCO[C@H](CN(C)S(=O)(=O)c2ccc(F)cc2)[C@H](C)CN([C@H](C)CO)C(=O)c2cc(NS(=O)(=O)c3ccc(F)cc3)ccc2O1	Pf Dd2 inh inconclusive, T cruzi growth-1 115 | T cruzi growth-2 106 | T cruzi growth-3 inconclusive | NIH3T3 tox inactive | NIH3T3 tox 2 inactive
CN(C)C(=O)c1ccc(-c2ccc3c(c2)[C@H]2[C@H](CCN2C(=O)c2ccc4c(c2)OCO4)[C@@H](CO)N3)cc1	T cruzi growth-1 101 | T cruzi growth-2 105 | T cruzi growth-3 inactive | NIH3T3 tox inactive | NIH3T3 tox 2 inactive
C[C@@H](NC(=O)[C@H]1[C@H](CO)[C@H]2Cn3c(cccc3=O)[C@@H]1N2Cc1ccncc1)c1ccccc1	none
CCCN(C)C[C@@H]1OCCCC[C@@H](C)Oc2ccc(NS(=O)(=O)c3c(C)noc3C)cc2C(=O)N([C@@H](C)CO)C[C@@H]1C	none
C[C@@H]1CCCCO[C@@H](CN(C)Cc2ccc3c(c2)OCO3)[C@@H](C)CN([C@@H](C)CO)C(=O)c2cc(NC(=O)Nc3ccc(F)cc3)ccc2O1	T cruzi growth-1 98 | T cruzi growth-2 110 | T cruzi growth-3 inactive | NIH3T3 tox inactive | NIH3T3 tox 2 inactive
NCC[C@@H]1CC[C@@H](NC(=O)Nc2ccc(F)cc2)[C@@H](CO)O1	none
CCC(=O)N1CCCCN2[C@@H](CO)[C@H](c3ccc(C#Cc4ccccc4F)cc3)[C@@H]2C1	T cruzi growth-1 124 | T cruzi growth-2 109 | T cruzi growth-3 inactive | NIH3T3 tox 45 | NIH3T3 tox 2 104
C[C@H](CO)N1C[C@H](C)[C@H](CN(C)Cc2ccc(-c3ccccc3)cc2)Oc2ccc(NC(=O)CCN3CCOCC3)cc2CC1=O	none
Cc1cccc(-c2ccc([C@@H]3[C@H]4CN(S(=O)(=O)c5cccs5)CCCCN4[C@H]3CO)cc2)c1	T cruzi growth-1 98 | T cruzi growth-2 107 | T cruzi growth-3 inactive | NIH3T3 tox inactive | NIH3T3 tox 2 60
C[C@H]1CN([C@@H](C)CO)S(=O)(=O)c2ccc(C#CCN(C)C)cc2O[C@H]1CN(C)C(=O)C1CCCCC1	none (no result: T cruzi growth-1)
COc1ccccc1-c1ccc2c(c1)O[C@H](CN(C)C(=O)Nc1cccc(F)c1)[C@H](C)CN([C@H](C)CO)S2(=O)=O	none
C[C@@H]1CN([C@@H](C)CO)C(=O)c2cc(NC(=O)Cc3ccccc3)ccc2O[C@H]1CN(C)Cc1ccc(C(=O)Nc2ccccc2N)cc1	none
C[C@@H](NC(=O)C[C@@H]1CC[C@@H](NS(=O)(=O)c2cccc(F)c2)[C@H](CO)O1)c1ccccc1	none
O=C(C[C@@H]1CC[C@H]2[C@@H](COC[C@H](O)CN2C(=O)Nc2ccc(Cl)c(Cl)c2)O1)NCc1ccncc1	T cruzi growth-1 128.5 | T cruzi growth-2 97.8 | T cruzi growth-3 inactive | NIH3T3 tox inactive | NIH3T3 tox 2 38.6
COc1cccc(S(=O)(=O)Nc2ccc3c(c2)OC[C@@H](C)N(Cc2ccccc2F)C[C@@H](C)[C@H](OC)CN(C)C3=O)c1	T cruzi growth-1 96 (no result: C diff HTS) | T cruzi growth-2 105 | T cruzi growth-3 inactive | NIH3T3 tox inactive | NIH3T3 tox 2 inactive
CCCNC(=O)C[C@H]1C[C@@H]2c3cc(NC(=O)Nc4ccc(OC)cc4)ccc3O[C@@H]2[C@@H](CO)O1	none
C[C@@H]1CN([C@@H](C)CO)C(=O)c2cc(NS(=O)(=O)c3ccc(Cl)cc3)ccc2O[C@@H](C)CCCCO[C@@H]1CN(C)C(=O)Nc1ccc(C(F)(F)F)cc1	none
Cc1noc(C)c1NC(=O)Nc1ccc2c(c1)C(=O)N([C@@H](C)CO)C[C@@H](C)[C@@H](CN(C)S(=O)(=O)c1ccc(Cl)cc1)OCCCC[C@@H](C)O2	none (no result: C diff HTS)
O=C(C[C@H]1CC[C@@H]2[C@H](COC[C@H](O)CN2CCc2ccccc2)O1)N1CCC(Cc2ccccc2)CC1	none
O=C1CN(S(=O)(=O)Cc2ccccc2)C[C@H]2[C@H](c3ccc(C#Cc4cccnc4)cc3)[C@@H](CO)N12	none (no result: T cruzi growth-1)
CN1C(=O)c2cc(NC(=O)c3cccc(F)c3)ccc2OC[C@H]2O[C@H](CC(=O)N3CCc4ccccc4C3)CC[C@@H]21	none
C[C@H]1CN([C@@H](C)CO)S(=O)(=O)c2ccc(C#CC3CC3)cc2O[C@@H]1CN(C)C(=O)c1ccccc1	T cruzi growth-1 99 | T cruzi growth-2 101 | T cruzi growth-3 inactive | NIH3T3 tox inactive | NIH3T3 tox 2 inconclusive
CN(C)C(=O)c1cccc(-c2ccc([C@@H]3[C@@H](C#N)N(C(=O)C4CCCCC4)[C@H]3CO)cc2)c1	none
CN(C)C(=O)c1cccc(-c2ccc3c(c2)[C@H]2[C@H](CCN2C(=O)Cc2ccccc2)[C@@H](CO)N3)c1	none
Cc1noc(C)c1NC(=O)N(C)C[C@@H]1OCCCC[C@@H](C)Oc2ccc(NC(=O)Nc3cccc4ccccc34)cc2C(=O)N([C@@H](C)CO)C[C@@H]1C	none (no result: T cruzi growth-1)
C[C@H]1CCCCO[C@@H](CN(C)S(=O)(=O)c2ccc(F)cc2)[C@@H](C)CN([C@@H](C)CO)C(=O)c2cc(NC(=O)Nc3ccc(F)cc3)ccc2O1	Pf Dd2 inh inconclusive, T cruzi growth-1 96 | T cruzi growth-2 105 | T cruzi growth-3 99 | NIH3T3 tox inactive | NIH3T3 tox 2 43
Cc1cccc(-c2ccc([C@@H]3[C@@H](CO)N4CCCCN(S(=O)(=O)c5cccs5)C[C@@H]34)cc2)c1	T cruzi growth-1 115 | T cruzi growth-2 106 | T cruzi growth-3 inactive | NIH3T3 tox 44 | NIH3T3 tox 2 70
C[C@@H]1CCCCO[C@@H](CN(C)C(=O)CCC(F)(F)F)[C@@H](C)CN([C@H](C)CO)C(=O)c2cc(NS(=O)(=O)c3ccc(Cl)cc3)ccc2O1	none
N#C[C@H]1[C@H](c2ccc(C3=CCCC3)cc2)[C@@H](CO)N1c1nc(-c2ccccc2)cs1	none
CC(C)NC(=O)N(C)C[C@@H]1Oc2cc(-c3cncnc3)ccc2S(=O)(=O)N([C@@H](C)CO)C[C@@H]1C	none
COc1cccc(-c2ccc3c(c2)O[C@H](CN(C)Cc2cccnc2)[C@@H](C)CN([C@@H](C)CO)S3(=O)=O)c1	T cruzi growth-1 119 | T cruzi growth-2 105 | T cruzi growth-3 106 | NIH3T3 tox inconclusive | NIH3T3 tox 2 60

Compound activity as filed in PubChem BioAssay.
